According to PubChem BioAssay AID1159580 (chemical genetic matrix, 2015):
Several values for one entry are separate records, joined by “and”; a condition that tells them apart may be missing. Equal entries are not always repeated. About 2,000 (36%) of roughly 5,500 compounds were called active. About 18% were inconclusive and are not listed. Rule as the data show it: active = normalized growth mostly below about 0.91 (no sharp cut-off); inconclusive = no clear call, values can overlap the other calls; inactive = mostly above about 0.92. The list shows a part of the results.

Assay: chemical genetic growth profiling, strain panel (AID 1159580);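 also: tested at 20 µM; growth read once vehicle control cultures reached saturation at 30 °C; 1 = growth at the plate median or of vehicle wells; lower values mean less growth of the strain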
Conditions: S. cerevisiae deletion strains, growth OD

Measured: normalized growth

C/C=C/c1ccc2c(c1)OCO2
inactive: locus YAL013W, strain DEP1, hits give low values 1.01 | locus YAL021C, strain ccr4, hits give low values 1.02 | locus YAL026C, strain drs2, hits give low values 1.02 | locus YAL030W, strain snc1, hits give low values 1.02 | locus YBL061C, strain skt5, hits give low values 1.02 | locus YBR009C, strain hhf1, hits give low values 1.02 | locus YBR021W, strain FUR4, hits give low values 1.02 | locus YBR023C, strain chs3, hits give low values 1.02 | locus YBR171W, strain sec66, hits give low values 1.03 | locus YBR229C, strain ROT2, hits give low values 1.01 | locus YBR231C, strain swc5, hits give low values 1.02 | locus YBR279W, strain paf1, hits give low values 1.02 | locus YCL011C, strain gbp2, hits give low values 1.01 | locus YCL016C, strain dcc1, hits give low values 1.02 | locus YCL029C, strain bik1, hits give low values 1.01 | locus YCL061C, strain MRC1, hits give low values 1 | locus YCL069W, strain vba3, hits give low values 1.02 | locus YCR088W, strain abp1, hits give low values 1.02 | locus YDL005C, strain med2, hits give low values 1.02 | locus YDL035C, strain GPR1, hits give low values 1.02 | locus YDL040C, strain nat1, hits give low values 1.02 | locus YDL074C, strain BRE1, hits give low values 1.07 | locus YDL101C, strain DUN1, hits give low values 1.02 | locus YDL134C, strain PPH21, hits give low values 1 | locus YDL185W, strain tfp1, hits give low values 0.998 | locus YDL192W, strain arf1, hits give low values 1.01 | locus YDR001C, strain nth1, hits give low values 1 | locus YDR069C, strain doa4, hits give low values 1.04 | locus YDR101C, strain arx1, hits give low values 1.04 | locus YDR137W, strain rgp1, hits give low values 0.994 | locus YDR150W, strain NUM1, hits give low values 1.01 | locus YDR159W, strain sac3, hits give low values 1.02 | locus YDR162C, strain NBP2, hits give low values 1 | locus YDR195W, strain ref2 0.988 | locus YDR297W, strain sur2, hits give low values 1.02 | locus YDR318W, strain mcm21, hits give low values 0.991 | locus YDR334W, strain swr1, hits give low values 1.02 | locus YDR335W, strain msn5, hits give low values 1.02 | locus YDR388W, hits give low values 1.01 | locus YDR392W, strain spt3, hits give low values 0.912 | locus YDR502C, strain sam2, hits give low values 1.01 | locus YEL003W, strain gim4, hits give low values 1.02 | locus YEL037C, strain rad23, hits give low values 1.01 | locus YEL061C, strain CIN8 (second series), hits give low values 1.01 | locus YEL061C, strain CIN8, hits give low values 1.01 | locus YER015W, strain faa2, hits give low values 1.01 | locus YER016W, strain bim1, hits give low values 1.02 | locus YER110C, hits give low values 1.01 | locus YER111C, strain swi4, hits give low values 1.01 | locus YER155C, strain BEM2 (second series), hits give low values 0.997 | locus YER155C, strain BEM2, hits give low values 1.01 | locus YER167W, strain BCK2, hits give low values 1.01 | locus YFR010W, strain ubp6, hits give low values 1.02 | locus YGL078C, strain dbp3, hits give low values 1.02 | locus YGL086W, strain mad1, hits give low values 1.05 | locus YGL167C, strain pmr1, hits give low values 1.02 | locus YGL173C, strain kem1, hits give low values 1.02 | locus YGL227W, strain vid30, hits give low values 1.02 | locus YGL240W, strain doc1, hits give low values 1.01 | locus YGL248W, strain PDE1, hits give low values 1.02 | locus YGL253W, strain hxk2, hits give low values 1.02 | locus YGR078C, strain PAC10, hits give low values 1.01 | locus YGR135W, strain pre9, hits give low values 1.01 | locus YGR252W, strain gcn5, hits give low values 0.972 | locus YHR013C, strain ard1, hits give low values 1.09 | locus YHR027C, strain rpn1, hits give low values 1.02 | locus YHR030C, strain SLT2, hits give low values 1.01 and 0.978 | locus YHR079C, strain IRE1 (second series), hits give low values 1 | locus YHR079C, strain IRE1, hits give low values 0.98 | locus YHR094C, strain hxt1, hits give low values 0.994 | locus YHR129C, strain ARP1, hits give low values 1.01 | locus YHR142W, strain chs7, hits give low values 1.03 | locus YHR200W, strain rpn10, hits give low values 1.01 | locus YIL066C, strain RNR3, hits give low values 1.02 | locus YIL073C, strain SPO22, hits give low values 1.06 | locus YIL125W, strain kgd1, hits give low values 1.01 | locus YIR030C, strain dcg1, hits give low values 0.998 | locus YJL092W, strain hpr5, hits give low values 1.01 | locus YJL095W, strain BCK1 (second series), hits give low values 1.02 | locus YJL095W, strain BCK1, hits give low values 1.02 and 0.98 | locus YJL115W, strain asf1, hits give low values 1.03 | locus YJL129C, strain trk1, hits give low values 1.03 | locus YJL134W, strain LCB3, hits give low values 1.01 | locus YJL154C, strain vps35, hits give low values 1 | locus YJL164C, strain tpk1, hits give low values 1.01 | locus YJL166W, strain qcr8, hits give low values 1.01 | locus YJL168C, strain set2, hits give low values 1.01 | locus YJL187C, strain SWE1 (second series), hits give low values 1.03 | locus YJL187C, strain SWE1, hits give low values 1.01 | locus YJR043C, strain POL32, hits give low values 1.02 | locus YJR066W, strain TOR1, hits give low values 0.948
